# Test results as given in PubChem BioAssay.
# Potency and affinity values are given separately. A number with no mark means an inactive call. Where a call stands in place of a potency, no number is given. The source made the active and inactive calls. How the calls were made is not given here.
# Assays:
# [1] = A549 cell cytotoxicity, dose response, cytotoxicity control, plate reader, cherry-pick, antagonist series (AID 743412)
# [2] = toxicity toward HepG2 liver cells – cell-based, plate reader, cherry-pick, antagonist series, cytotoxicity control, dose response (AID 743416)
# [3] = target: Melanocortin receptor 4 (Homo sapiens) (UniProt P32245); experiment: blockade of melanocortin 4 receptor signaling – cell-based, plate reader, cherry pick, counter-screen for LGR2 antagonist project, dose response (AID 743444)
SMILES,outcome [1],outcome [2],outcome [3],"activity change, negative = cytotoxicity [1]"
O=C(NCc1ccco1)c1cc(NS(=O)(=O)c2cccc([N+](=O)[O-])c2)ccc1O,inactive,inactive,inactive,
Cc1ccc(NC(=O)c2cnn(-c3ccccc3)c2C)cc1C,inactive,inactive,,
O=C(NCc1ccc(F)cc1)c1cc(C2CCCCN2S(=O)(=O)c2cccs2)on1 (configuration not stated),inactive,inactive,inactive,
C[C@H](CO)N1C[C@H](C)[C@@H](CN(C)S(=O)(=O)c2cccs2)Oc2c(cccc2N(C)C)C1=O,inactive,inactive,inactive,
COc1ccc(S(=O)(=O)Nc2ccc3c(c2)C(=O)N([C@H](C)CO)C[C@H](C)[C@H](CN(C)S(=O)(=O)c2ccc(F)cc2)OCCCC[C@@H](C)O3)cc1,inactive,inactive,inactive,
COCCn1c(C)c(C)c2c(NCCc3ccccc3)ncnc21,inactive,inactive,,
CCc1nnc2cccc(Cl)n12,inactive,inactive,inactive,
Cc1ccc(C(=O)Nc2ccc3c(c2)OCCO3)c(Cl)c1,inactive,inactive,,
O=C(Nc1cccc(C(=O)O)c1)Nc1ccccc1Cl,inactive,inactive,,
Cc1noc(C)c1S(=O)(=O)Nc1ccc2c(c1)C(=O)N([C@H](C)CO)C[C@H](C)[C@H](CN(C)C(=O)Nc1ccc(F)cc1)OCCCC[C@@H](C)O2,inactive,inactive,inactive,
C[C@H](CO)N1C[C@H](C)[C@H](CN(C)C(=O)Nc2ccc3c(c2)OCO3)OCCCC[C@H](C)Oc2ccc(NC(=O)NC3CCCCC3)cc2C1=O,inactive,inactive,inactive,
CCCCC(=O)N(C)c1c(C)nc2ccc(C(=O)N3CCCCC3)cn12,inactive,inactive,inactive,
C[C@@H]1CN([C@@H](C)CO)C(=O)c2cc(NS(C)(=O)=O)ccc2O[C@@H](C)CCCCO[C@@H]1CN(C)Cc1ccc(C(F)(F)F)cc1,inactive,inactive,inactive,
COc1ccc(OCC(=O)Nc2nccs2)cc1,inactive,inactive,,
O=C1OCCC1Sc1nnc(-c2ccc(Cl)cc2Cl)o1 (configuration not stated),inactive,inactive,,
COc1ccccc1C=NNC(=O)c1ccncc1,inactive,inactive,inactive,
C[C@H](CO)N1C[C@H](C)[C@H](CN(C)Cc2ccccc2)Oc2c(NS(=O)(=O)c3cn(C)cn3)cccc2C1=O,inactive,inactive,inactive,
CN(c1ccccc1)S(=O)(=O)c1cccc(NC(=O)c2cc(=O)c3ccccc3o2)c1,inactive,inactive,,
CC(C)(C)NC(=O)c1cccc(NC(=O)c2ccc3c(c2)C(=O)N(C(C)(C)C)C3=O)c1,inactive,inactive,inactive,
COc1ccc(S(=O)(=O)N2CCN(C(=O)c3ccc(C)o3)CC2)cc1,inactive,inactive,inactive,
O=C(Nc1nc2c(s1)CCCC2)C1COc2ccccc2O1 (configuration not stated),inactive,inactive,,
C[C@H](CO)N1C[C@H](C)[C@H](CN(C)C(=O)Nc2ccccc2)OCCCC[C@H](C)Oc2ccc(NC(=O)NC3CCCCC3)cc2C1=O,inactive,inactive,inactive,
CCOC(=O)C1=CCN(S(=O)(=O)c2ccccc2C)C1c1cccc(C)c1 (configuration not stated),inactive,inactive,inactive,
O=C(NCCOc1ccccc1)[C@@H]1CCCN1C(=O)c1cccs1,inactive,inactive,inactive,
O=C(C[C@H]1CC[C@H](NS(=O)(=O)c2cccc(F)c2)[C@@H](CO)O1)N1CCCCC1,inactive,inactive,inactive,
CC(C)N(C(=O)Nc1ccc2nsnc2c1)C(C)C,inactive,inactive,inactive,

SMILES,outcome [1],outcome [2],outcome [3],"activity change, negative = cytotoxicity [1]"
CCOC(=O)Nc1ccc(N2CCOCC2)c(S(=O)(=O)Nc2ccc(Cl)cc2)c1,,inactive,inactive,19.4% [at 6 µM]
Clc1ccc(-n2ncc3c(N4CCCC4)ncnc32)cc1,inactive,inactive,,
CO[C@H]1CN(C)C(=O)c2ccc(NC(=O)c3ccc(-c4ccccc4)cc3)cc2OC[C@@H](C)NC[C@@H]1C,inactive,inactive,inactive,
CCn1cc(S(=O)(=O)Nc2cccnc2)cn1,inactive,inactive,inactive,
O=C(Cc1ccccc1Cl)Nc1cccnc1,inactive,inactive,inactive,
O=C(NCCc1ccccc1)c1ccc2c(c1)OCO2,inactive,inactive,,
COc1ccc2c3c([nH]c2c1)[C@H](CO)N(C(C)=O)CC31CCN(C(=O)CN2CCOCC2)CC1,inactive,inactive,inactive,
CC(=O)Nc1cccc(-c2ccnc3c2CC(C(=O)NCc2cccnc2)O3)c1 (configuration not stated),inactive,inactive,inactive,
Cc1noc2ncnc(Sc3ccc(Br)cc3)c12,inactive,,inactive,
O=C(C[C@H]1C=C[C@@H](NC(=O)C2CCC2)[C@H](CO)O1)NCCCN1CCOCC1,inactive,inactive,inactive,
CC(=O)c1ccc(S(=O)(=O)N2CCC(NC(=O)Nc3cccc(F)c3)CC2)cc1,inactive,inactive,inactive,
COc1ccc(N(CC(=O)NCc2cccs2)S(=O)(=O)c2ccc(C(C)=O)cc2)cc1,inactive,,inactive,
CC(C)c1ccc(NC(=O)N2CCN(S(=O)(=O)c3ccccc3)CC2)cc1,inactive,inactive,inactive,
COc1ccc(NC(=O)N(C)C[C@@H]2OCCCC[C@H](C)Oc3ccc(NC(=O)NC4CCCCC4)cc3C(=O)N([C@H](C)CO)C[C@@H]2C)cc1,inactive,inactive,inactive,
COc1ccc(-c2nc(N)n(C(=O)c3cccs3)n2)cc1,inactive,inactive,inactive,
Cc1cc(Cl)ccc1OCCCC(=O)Nc1cc(S(=O)(=O)N2CCOCC2)ccc1N1CCOCC1,inactive,inactive,inactive,
Cc1ccnc(N2C(=O)c3ccccc3C2Nc2ccc3c(c2)OCCO3)c1 (configuration not stated),inactive,inactive,inactive,
COCC#Cc1ccc2c(c1)O[C@H](CN(C)S(=O)(=O)c1cccc(F)c1)[C@@H](C)CN([C@H](C)CO)S2(=O)=O,inactive,,inactive,
CCN(C(=O)COC(=O)C12CC3CC(CC(O)(C3)C1)C2)c1c(N)n(Cc2ccccc2)c(=O)[nH]c1=O,inactive,inactive,inactive,
C[C@H]1CCCCO[C@H](CN(C)C(=O)Nc2cccc3ccccc23)[C@@H](C)CN([C@@H](C)CO)C(=O)c2cc(NS(=O)(=O)c3cn(C)cn3)ccc2O1,inactive,inactive,inactive,
CC(=O)c1c(C)[nH]c(C(=O)CN2C(=O)NC(C)(c3ccc(C)cc3)C2=O)c1C (configuration not stated),inactive,inactive,inactive,
Cc1cccn2c(CNCC3(c4ccccc4)CCCC3)c(C(=O)N3CCOCC3)nc12,inactive,inactive,inactive,
C[C@@H]1CN([C@H](C)CO)C(=O)c2c(c3ccccc3n2C)-c2ccccc2CO[C@H]1CN(C)S(=O)(=O)c1cn(C)cn1,inactive,inactive,inactive,
C[C@@H]1CN([C@H](C)CO)C(=O)c2cc(C#CCN(C)C)cnc2O[C@@H]1CN(C)C(=O)CN1CCOCC1,inactive,inactive,inactive,
N#C[C@H]1[C@@H](c2ccc(C3=CCCCC3)cc2)[C@H](CO)N1C(=O)c1ccccn1,inactive,,inactive,
COc1ccccc1CNS(=O)(=O)c1ccc(N2CCCC2)cc1Br,inactive,inactive,inactive,
